Calls of active or inactive are those of the source. How the source made its calls: active means hit-call score of the fitted dose curve at least 0.9, where 1 is the maximum; inactive means score below 0.9.
Read-out: Vascular cell adhesion molecule 1 (VCAM1), VCAM1 (gene 7412)
Assay: BSK_LPS_VCAM1: BioMAP Diversity Plus: LPS Assay for Vascular cell adhesion molecule 1 (VCAM1) Biomarker Activity (AID 2283086)
Details: primary human HUVEC with PBMC; actives raise or lower the signal
Procedure, shortened: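 ELISA read-out of VCAM-1 at 24 h post-dosing in an LPS-driven HUVEC/PBMC primary human co-culture; gain or loss of signal fitted bidirectionally against DMSO baseline. Cytotoxicity tracked in parallel cultures by SRB total-protein staining.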

Row | Compound | outcome | AC50
1 | O=C(O)Cc1cc(I)c(Oc2ccc(O)c(I)c2)c(I)c1 | inactive | –
2 | Cc1cccc2ccccc12 | inactive | –
3 | O=c1c(-c2ccc(O)cc2)coc2cc(O)cc(O)c12 | – | 13.9 µM (active)
4 | CC/C(=C(/CC)c1ccc(O)cc1)c1ccc(O)cc1 | – | 26.8 µM (active)
5 | Cc1cc(F)ccc1-c1cc(N2CC[C@@H](O)[C@H]2CO)ncc1N(C)C(=O)C(C)(C)c1cc(C(F)(F)F)cc(C(F)(F)F)c1 | – | 11.2 µM (active)
6 | O=C1O[C@H]([C@@H](O)CO)C(O)=C1O | inactive | –
7 | CO[C@H]1/C=C/O[C@@]2(C)Oc3c(C)c(O)c4c(O)c(c(/C=N/N5CCN(C)CC5)c(O)c4c3C2=O)NC(=O)/C(C)=C\C=C\[C@H](C)[C@H](O)[C@@H](C)[C@@H](O)[C@@H](C)[C@H](OC(C)=O)[C@@H]1C | inactive | –
8 | C[C@]12CC[C@@H]3c4ccc(O)cc4CC[C@H]3[C@@H]1CCC2=O | inactive | –
9 | Oc1ccc2ccccc2c1 | inactive | –
10 | c1ccc(C[n+]2cccc3ccccc32)cc1 | inactive | –
11 | CCCCCCCCCCCO | inactive | –
12 | O=C(Nc1ccc(Cl)cc1)Nc1ccc(Cl)c(Cl)c1 | – | 3.92 µM (active)
13 | CCCCCCCCOC(=O)c1cc(O)c(O)c(O)c1 | – | 30.6 µM (active)
14 | CN1C(=O)N(c2ccccc2Br)Cc2cnc(Nc3ccc4c(c3)OCC(CO)O4)nc21 (stereo unspecified) | – | 7.92 µM (active)
15 | Cc1occc1C(=O)Nc1ccc(C(=O)N2CCC(F)(F)/C(=C\C(=O)N3CCC(N4CCCCC4)CC3)c3ccccc32)cc1 | inactive | –
16 | Cc1oc2c(NC(=O)c3c(Cl)cccc3Cl)cccc2c1C(C)(C)O | inactive | –
